Several values for one entry are separate records, joined by “and”; a condition that tells them apart may be missing. Identical values can stand only once.
Legend:
Test in all cases: growth inhibition (% activity, log2 RLU normalised to DMSO / staurosporine); higher = more growth inhibition
Conditions in all cases: 33 µM
DIPGX29 = test system: DIPGX29 (H3.3 K27M diffuse intrinsic pontine glioma line)
How it was run: (§1)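 Approved drugs, at a single final concentration of about 33 μM, were applied in triplicate to pHGG cell lines and H9-derived neural stem cells for 7 days at 37 °C, 5% CO2. The growth-inhibition value is the replicate median of log2-transformed CellTiter-Glo luminescence normalised per plate to % activity between solvent and positive control wells.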

DIPGX37 = test system: DIPGX37 (H3.3 K27M diffuse intrinsic pontine glioma line)
How it was run: as §1

DIPGX7 = test system: DIPGX7 (H3.3 K27M diffuse intrinsic pontine glioma line)
How it was run: as §1

DIPGX9 = test system: DIPGX9 (diffuse intrinsic pontine glioma line)
How it was run: as §1

HGGX39 = test system: HGGX39 (paediatric high-grade glioma line)
How it was run: as §1

HGGX6 = test system: HGGX6 (H3.3 G34R paediatric high-grade glioma line)
How it was run: as §1

HNSC = test system: HNSC
How it was run: as §1

SUDIPGIV = test system: SUDIPGIV (diffuse intrinsic pontine glioma line)
How it was run: as §1

SUDIPGVI = test system: SUDIPGVI (diffuse intrinsic pontine glioma line)
How it was run: as §1

SUDIPGXIII = test system: SUDIPGXIII (diffuse intrinsic pontine glioma line)
How it was run: as §1

| SMILES | growth inhibition (DIPGX29) | growth inhibition (DIPGX37) | growth inhibition (DIPGX7) | growth inhibition (DIPGX9) | growth inhibition (HGGX39) | growth inhibition (HGGX6) | growth inhibition (HNSC) | growth inhibition (SUDIPGIV) | growth inhibition (SUDIPGVI) | growth inhibition (SUDIPGXIII) |
| --- | --- | --- | --- | --- | --- | --- | --- | --- | --- | --- |
| Cc1ccccc1C(=O)Nc1ccc(C(=O)N2CCCC(O)c3cc(Cl)ccc32)c(C)c1 (stereo not drawn) | 1.7% | 2.36% | 1.66% | 1.96% | 5.63% | 2.91% | 3.21% | 2.35% | 3.58% | 0.514% |
| CCOC(=O)[C@H](CCc1ccccc1)N[C@H]1CCCN2CCC[C@@H](C(=O)O)N2C1=O | 2.06% | 3.84% | 3.15% | 2.7% | 2.78% | 1.01% | 9.63% | 0.443% | 4.92% | -0.861% |
| N=C(N)NC(=O)c1nc(Cl)c(N)nc1N | 1.79% and -1.36% | 1.85% and 0.649% | 1.7% and 0.904% | 2.64% and 0.337% | 2.38% and 4% | -0.794% and 0.512% | – | 7.17% and 6.85% | 2.25% and 2.53% | -0.984% and -0.159% |
| CN(C)CCCOc1nn(Cc2ccccc2)c2ccccc12 | 13.9% | -2.22% | 24.6% | 5.76% | 18.9% | 14.8% | 40.8% | 18.5% | -1.11% | 0.197% |
| CCN1CCCC1CNC(=O)c1cc(S(=O)(=O)CC)c(N)cc1OC (stereo not drawn) | 2.92% | -2.18% | 2.4% | -0.361% | 1.17% | -1.1% | 0.824% | 2.02% | -8.92% | -0.464% |
| CCOc1nc2cccc(C(=O)O)c2n1Cc1ccc(-c2ccccc2-c2nnn[nH]2)cc1 | 0.354% | -0.496% | 0.489% | -0.089% | 0.622% | 1.65% | 1.93% | -0.153% | 0.98% | -0.345% |
| C=Cc1c(C)c2cc3nc(cc4[nH]c(cc5nc(cc1[nH]2)C(C)=C5CCC(=O)O)c(CCC(=O)OC)c4C)C1(C)C3=CC=C(C(=O)OC)C1C(=O)OC (stereo not drawn) | 0.0791% | -1.21% | 0.254% | -0.022% | 1.95% | 0.712% | 2.35% | -0.469% | -1.11% | -2.15% |
| NCCS(=O)(=O)O | 0.304% | 1.36% | 0.217% | 0.788% | 0.579% | 1.43% | -2.23% | -0.945% | 0.882% | -0.421% |
| O=C1C(=O)c2ccccc2C(O)=C1C1CCC(c2ccc(Cl)cc2)CC1 (stereo not drawn) | 1.86% | -1.09% | 2.26% | 2% | 1.71% | 0.641% | 2.01% | 3.44% | 2.48% | 1.82% |
| CCC[C@@H]1C[C@@H](C(=O)N[C@@H]([C@H]2O[C@H](SC)[C@H](OP(=O)(O)O)[C@@H](O)[C@H]2O)[C@H](C)Cl)N(C)C1 | -4.37% | -1.53% | -1.72% | -1.01% | -2.23% | -2.46% | 3.42% | -1.74% | -2.75% | 0.327% |
| Nc1[nH]cnc2ncnc1-2 | -2.79% and 0.888% and 0.703% | -2.72% and -1.28% and 1.74% | -0.783% and 2.97% and -0.884% | -3.07% and 2.41% and -1.07% | -1.64% and 3.54% and 2.19% | -4.48% and -0.101% and -1.37% | – | -2.98% and 0.339% and 0.701% | -1.95% and 3.66% and 1.39% | -0.991% and 0.292% and 0.516% |
| CO[C@@H]1[C@@H](OC(N)=O)[C@@H](O)[C@H](Oc2ccc3c(O)c(NC(=O)c4ccc(O)c(CC=C(C)C)c4)c(=O)oc3c2C)OC1(C)C | -0.0643% | 3.02% | 1.66% | 0.55% | 3.59% | -2.58% | 12.1% | 4.51% | 2% | -0.64% |
| CCCN[C@H]1CCc2nc(N)sc2C1 | -1.19% and -0.0554% | -0.814% and -5.15% | -0.691% and -0.331% | -0.203% and -1.15% | -0.555% and -2.37% | 3.71% and 0.0769% | -2.69% and 0.0733% | -0.717% and -1.61% | -0.616% and -4.53% | -6.77% and -0.361% |
| O=C(C[S+]([O-])Cc1ccco1)NC/C=C\COc1cc(CN2CCCCC2)ccn1 (stereo not drawn) | -1.37% | -2.72% | 0.0817% | -0.604% | -0.28% | 0.0479% | -2.82% | -2.24% | -1.66% | -2.4% |
| Clc1ccccc1C(c1ccccc1)(c1ccccc1)n1ccnc1 | 3.31% | 0.662% | 3.85% | 6.07% | 16.9% | 14.3% | 31.3% | 26.9% | 2.55% | 42.1% |
| O=C(O)C1=CO[C@@H](O[C@@H]2O[C@H](CO)[C@@H](O)[C@H](O)[C@H]2O)[C@@H]2C(CO)=CC[C@H]12 | -3.84% | -2.61% | -0.0942% | -1.59% | -2.13% | -4.13% | 9.11% | -1.22% | -7.67% | -1.52% |
| CC(C)[C@H](N)C(=O)OCCOCn1cnc2c(=O)nc(N)[nH]c21 | 0.298% | 0.698% | -1.22% | 1.11% | 0.616% | 1.05% | -0.55% | -0.767% | 0.129% | 1.61% |
| CSc1ccc2c(c1)N(CCC1CCCCN1C)c1ccccc1S2 (stereo not drawn) | 1.58% | 0.408% | -0.0552% | -0.344% | 2.69% | -0.282% | 7.39% | 0.193% | -0.552% | 0.0949% |
| Nc1ccc(S(=O)(=O)Nc2ccccn2)cc1 | 0.131% | -0.785% | -0.925% | -0.171% | 0.333% | 0.609% | 0.764% | -1.02% | 1.15% | -1.65% |
| C[C@]12CC[C@H](O)CC1=CC[C@@H]1[C@@H]2CC[C@]2(C)C(c3cccnc3)=CC[C@@H]12 | -2.51% | -0.544% | 0.888% | 2.81% | 3.94% | -0.894% | -6.23% | 0.327% | -2.29% | -1.17% |
| O=C(OCC(O)CO)c1ccccc1Nc1ccnc2cc(Cl)ccc12 (stereo not drawn) | 0.939% | 1.64% | -1.23% | 1.63% | 3.28% | 1.2% | 0.63% | -4.61% | 2.77% | 0.927% |
| CCOC(=O)c1ncn2c1CN(C)C(=O)c1cc(F)ccc1-2 | 1.51% | 1.71% | 0.351% | 4.52% | 2.75% | 0.552% | 0.0947% | -1.75% | 2.57% | 2.26% |
| Oc1cc(O)c(Cl)cn1 | -1.47% | -1.68% | -1.58% | -0.302% | -2.27% | 0.219% | -3.27% | -2.24% | -1.42% | 0.7% |
| C=C1/C(=C\C=C2/CCC[C@]3(C)[C@@H]([C@H](C)CCCC(C)C)CC[C@@H]23)C[C@@H](O)C[C@@H]1O | -0.46% | 2.45% | 4.43% | 1.86% | 3.21% | 3.92% | 1.06% | 0.347% | 1.52% | 0.72% |
| CCCCNC(=O)NS(=O)(=O)c1ccc(C)cc1 | -0.968% | 2.64% | -0.647% | 1.33% | 2.32% | -1.26% | 8.77% | 1.65% | 2.09% | -0.858% |
| Nc1ccc(C(=O)O)c(O)c1 | 0.612% | 1.18% | 0.982% | 0.745% | 1.12% | 1.72% | -0.259% | 0.343% | -1.22% | -1.06% |
| COc1cc(Cc2cnc(N)nc2N)cc(OC)c1OC | 1.94% | 3.36% | 1.59% | 1.97% | 3.59% | 2.4% | 0.59% | 2.24% | 2.5% | -1.4% |

— the supplement of paper PMC8253809
